Structures can show the parent of a compound that is named as a salt. The full ranking holds about 7,300 compounds; the median of “AC50” is about 90,000 nM, and the lowest 2% start at about 20,000 nM. This is one part of the list.
Test system: thyroid hormone receptor (endogenous TRα and TRβ)
Set-up: species or system GH3-TRE-Luc (rat pituitary); GH3-TRE-Luc luciferase reporter transactivation, agonist mode, qHTS; RXR ligands can also activate indirectly
Conditions: read-out: TR_LUC_GH3_Agonist_AC50, agonist mode, primary qHTS, 24 h

Compound | AC50
C[C@]12CC[C@H]3C(=CCc4cc(O)ccc43)[C@@H]1CCC2=O [Equilin] | 3410 nM
COc1ccc(OC)c(C(O)C(C)N)c1 (centres unmarked) [Methoxamine hydrochloride] | 32000 nM
Cc1cc(NC(=O)C(=O)O)cc(C)c1Oc1ccc(O)c2c1CCC2 [CP-634384] | 1.47 nM
CC1=C(/C=C/C(C)=C\C=C\C(C)=C\C(=O)O)C(C)(C)CCC1 [9-cis Retinoic acid] | 4180 nM
CC1=C(/C=C/C(C)=C/C=C/C(C)=C/C(=O)O)C(C)(C)CCC1 [all trans-Retinoic acid] | 319 nM
CC1=C(/C=C/C(C)=C/C=C/C(C)=C\C(=O)O)C(C)(C)CCC1 [13-cis Retinoic acid] | 133 nM
NCC(=O)CCC(=O)O [Aminolevulinic acid hydrochloride] | 28700 nM
CC(C)(C)CC(C)(C)c1ccc(O)c(Cc2ccc(Cl)cc2Cl)c1 [Clofoctol] | 1370 nM
N[C@@H](Cc1cc(I)c(Oc2cc(I)c(O)c(I)c2)c(I)c1)C(=O)O [Levothyroxine] | 7.89 nM
O=C(O)Cc1cc(I)c(Oc2cc(I)c(O)c(I)c2)c(I)c1 [Tetrac, 3,3ʹ,5,5ʹ-tetraiodothyroacetic acid] | 0.927 nM
C[C@H](CCC(=O)NCC(=O)O)[C@H]1CC[C@H]2[C@@H]3[C@H](O)C[C@@H]4C[C@H](O)CC[C@]4(C)[C@H]3C[C@H](O)[C@]12C [glycocholic acid] | 51800 nM

Reference: publication PMC6792352, “Limited Chemical Structural Diversity Found to Modulate Thyroid Hormone Receptor in the Tox21 Chemical Library” (Environmental Health Perspectives, 2019)
